Assay results reported in PubChem BioAssay AID1159580 (chemical genetic matrix, 2015).
Values joined by “and” are separate entries in the source; they are usually repeats but may differ in a detail not shown here. Identical values can stand only once. About 2,000 (36%) of roughly 5,500 compounds were called active. About 18% were inconclusive and are not listed. Rule as the data show it: active = normalized growth mostly below about 0.91 (no sharp cut-off); inconclusive = no clear call, values can overlap the other calls; inactive = mostly above about 0.92. Some of the results follow.

Experiment: chemical genetic growth profiling, strain panel (AID 1159580);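 also: tested at 20 µM; growth read once vehicle control cultures reached saturation at 30 °C; 1 = growth at the plate median or of vehicle wells; lower values mean less growth of the strain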
Conditions: S. cerevisiae deletion strains, growth OD

Measured: normalized growth

Nc1ccc(S(=O)(=O)c2ccc(N)cc2)cc1
inactive: locus YAL013W, strain DEP1, stronger effect = lower value 1.01 | locus YAL021C, strain ccr4, stronger effect = lower value 0.99 | locus YAL026C, strain drs2, stronger effect = lower value 1 | locus YAL030W, strain snc1, stronger effect = lower value 0.976 | locus YBL061C, strain skt5, stronger effect = lower value 0.993 | locus YBR009C, strain hhf1, stronger effect = lower value 1 | locus YBR021W, strain FUR4, stronger effect = lower value 1.04 | locus YBR023C, strain chs3, stronger effect = lower value 0.979 | locus YBR171W, strain sec66, stronger effect = lower value 1 | locus YBR229C, strain ROT2, stronger effect = lower value 1.01 | locus YBR231C, strain swc5, stronger effect = lower value 0.975 | locus YBR279W, strain paf1, stronger effect = lower value 0.983 | locus YCL011C, strain gbp2, stronger effect = lower value 0.999 | locus YCL016C, strain dcc1, stronger effect = lower value 0.997 | locus YCL029C, strain bik1, stronger effect = lower value 1.03 | locus YCL069W, strain vba3, stronger effect = lower value 1.01 | locus YCR088W, strain abp1, stronger effect = lower value 1.01 | locus YDL005C, strain med2, stronger effect = lower value 0.98 | locus YDL035C, strain GPR1, stronger effect = lower value 1.03 | locus YDL040C, strain nat1, stronger effect = lower value 0.991 | locus YDL074C, strain BRE1, stronger effect = lower value 1.02 | locus YDL101C, strain DUN1, stronger effect = lower value 1.02 | locus YDL134C, strain PPH21, stronger effect = lower value 1.02 | locus YDL185W, strain tfp1, stronger effect = lower value 1.02 | locus YDL192W, strain arf1, stronger effect = lower value 1.01 | locus YDR001C, strain nth1, stronger effect = lower value 1 | locus YDR069C, strain doa4, stronger effect = lower value 0.987 | locus YDR101C, strain arx1, stronger effect = lower value 0.987 | locus YDR137W, strain rgp1, stronger effect = lower value 1.01 | locus YDR159W, strain sac3, stronger effect = lower value 0.979 | locus YDR162C, strain NBP2, stronger effect = lower value 1.04 | locus YDR195W, strain ref2 0.939 | locus YDR297W, strain sur2, stronger effect = lower value 0.996 | locus YDR318W, strain mcm21, stronger effect = lower value 1.01 | locus YDR334W, strain swr1, stronger effect = lower value 0.986 | locus YDR335W, strain msn5, stronger effect = lower value 1 | locus YDR388W, stronger effect = lower value 1 | locus YDR392W, strain spt3, stronger effect = lower value 0.992 | locus YDR502C, strain sam2, stronger effect = lower value 1 | locus YEL003W, strain gim4, stronger effect = lower value 1.01 | locus YEL037C, strain rad23, stronger effect = lower value 1.01 | locus YEL061C, strain CIN8 (second series), stronger effect = lower value 1 | locus YEL061C, strain CIN8, stronger effect = lower value 1.01 | locus YER015W, strain faa2, stronger effect = lower value 0.999 | locus YER016W, strain bim1, stronger effect = lower value 0.991 | locus YER110C, stronger effect = lower value 0.993 | locus YER111C, strain swi4, stronger effect = lower value 1.02 | locus YER155C, strain BEM2 (second series), stronger effect = lower value 0.954 | locus YER155C, strain BEM2, stronger effect = lower value 1.02 | locus YER167W, strain BCK2, stronger effect = lower value 1.02 | locus YFR010W, strain ubp6, stronger effect = lower value 0.988 | locus YGL078C, strain dbp3, stronger effect = lower value 0.993 | locus YGL086W, strain mad1, stronger effect = lower value 1 | locus YGL167C, strain pmr1, stronger effect = lower value 0.995 | locus YGL173C, strain kem1, stronger effect = lower value 0.979 | locus YGL227W, strain vid30, stronger effect = lower value 1.01 | locus YGL240W, strain doc1, stronger effect = lower value 0.988 | locus YGL248W, strain PDE1, stronger effect = lower value 1.02 | locus YGL253W, strain hxk2, stronger effect = lower value 0.99 | locus YGR135W, strain pre9, stronger effect = lower value 1.01 | locus YGR229C, strain SMI1, stronger effect = lower value 1.03 | locus YGR252W, strain gcn5, stronger effect = lower value 1.01 | locus YHR013C, strain ard1, stronger effect = lower value 0.973 | locus YHR027C, strain rpn1, stronger effect = lower value 0.991 | locus YHR030C, strain SLT2, stronger effect = lower value 1.02 and 1.01 | locus YHR079C, strain IRE1 (second series), stronger effect = lower value 1.01 | locus YHR079C, strain IRE1, stronger effect = lower value 1.03 | locus YHR094C, strain hxt1, stronger effect = lower value 1.01 | locus YHR129C, strain ARP1, stronger effect = lower value 1.01 | locus YHR142W, strain chs7, stronger effect = lower value 1.01 | locus YHR200W, strain rpn10, stronger effect = lower value 1 | locus YIL066C, strain RNR3, stronger effect = lower value 1.02 | locus YIL073C, strain SPO22, stronger effect = lower value 1.03 | locus YIL125W, strain kgd1, stronger effect = lower value 1.01 | locus YIR030C, strain dcg1, stronger effect = lower value 1.01 | locus YJL092W, strain hpr5, stronger effect = lower value 0.998 | locus YJL095W, strain BCK1 (second series), stronger effect = lower value 0.983 | locus YJL095W, strain BCK1, stronger effect = lower value 1.02 and 1.03 | locus YJL115W, strain asf1, stronger effect = lower value 1 | locus YJL129C, strain trk1, stronger effect = lower value 0.991 | locus YJL134W, strain LCB3, stronger effect = lower value 1.03 | locus YJL154C, strain vps35, stronger effect = lower value 0.987 | locus YJL164C, strain tpk1, stronger effect = lower value 0.987 | locus YJL166W, strain qcr8, stronger effect = lower value 1 | locus YJL168C, strain set2, stronger effect = lower value 0.996 | locus YJL187C, strain SWE1 (second series), stronger effect = lower value 1.01 | locus YJL187C, strain SWE1, stronger effect = lower value 1 | locus YJR043C, strain POL32, stronger effect = lower value 1.01 | locus YJR066W, strain TOR1, stronger effect = lower value 0.98 | locus YJR075W, strain HOC1, stronger effect = lower value 1.02 | locus YKL009W, strain mrt4, stronger effect = lower value 0.988 | locus YKL068W, stronger effect = lower value 1.01 | locus YKL085W, strain MDH1 (second series), stronger effect = lower value 1.01 | locus YKL085W, strain MDH1, stronger effect = lower value 1.01 | locus YKL160W, strain elf1, stronger effect = lower value 0.988 | locus YKR001C, strain vps1, stronger effect = lower value 0.994 | locus YKR026C, strain gcn3, stronger effect = lower value 0.99 | locus YKR091W, strain srl3, stronger effect = lower value 1 | locus YLL001W, strain dnm1, stronger effect = lower value 0.991 | locus YLL026W, stronger effect = lower value 0.987 | locus YLL041C, strain sdh2, stronger effect = lower value 1.01 | locus YLR027C, strain aat2, stronger effect = lower value 1 | locus YLR039C, strain RIC1, stronger effect = lower value 0.972 | locus YLR058C, strain SHM2, stronger effect = lower value 1.02 | locus YLR102C, strain apc9, stronger effect = lower value 1.01 | locus YLR113W, strain HOG1, stronger effect = lower value 1.05 | locus YLR221C, strain rsa3, stronger effect = lower value 0.984 | locus YLR258W, strain gsy2, stronger effect = lower value 0.999 | locus YLR262C, strain YPT6 (second series), stronger effect = lower value 0.966 | locus YLR262C, strain YPT6, stronger effect = lower value 1.02 | locus YLR268W, strain sec22, stronger effect = lower value 1.01 | locus YLR320W, strain mms22, stronger effect = lower value 0.995 | locus YLR330W, strain CHS5, stronger effect = lower value 1.02 | locus YLR342W, strain FKS1 (second series), stronger effect = lower value 1.03 | locus YLR342W, strain FKS1, stronger effect = lower value 0.996 | locus YLR357W, strain rsc2, stronger effect = lower value 0.969 | locus YLR370C, strain arc18, stronger effect = lower value 0.992 | locus YLR371W, strain rom2, stronger effect = lower value 1.01 | locus YLR384C, strain iki3, stronger effect = lower value 0.987 | locus YLR418C, strain cdc73, stronger effect = lower value 1 | locus YML016C, strain PPZ1, stronger effect = lower value 1.01 | locus YML032C, strain rad52, stronger effect = lower value 0.999 | locus YML120C, strain ndi1, stronger effect = lower value 0.999 | locus YML124C, strain tub3, stronger effect = lower value 1.02 | locus YMR058W, strain fet3, stronger effect = lower value 1 | locus YMR078C, strain ctf18, stronger effect = lower value 1.01 | locus YMR125W, strain sto1, stronger effect = lower value 1 | locus YMR129W, stronger effect = lower value 0.996 | locus YMR205C, strain PFK2, stronger effect = lower value 0.976 | locus YMR223W, strain ubp8, stronger effect = lower value 0.994 | locus YMR231W, strain pep5, stronger effect = lower value 0.986 | locus YMR263W, strain SAP30, stronger effect = lower value 1.01 | locus YMR307W, strain GAS1, stronger effect = lower value 1.08 | locus YNL067W, strain RPL9B, stronger effect = lower value 1.02 | locus YNL071W, strain lat1, stronger effect = lower value 0.997 | locus YNL153C, strain GIM3, stronger effect = lower value 1.01 | locus YNL183C, strain NPR1, stronger effect = lower value 0.98 | locus YNL209W, strain ssb2, stronger effect = lower value 1 | locus YNL233W, strain BNI4, stronger effect = lower value 1.02 | locus YNL248C, strain rpa49, stronger effect = lower value 0.951 | locus YNL250W, strain rad50, stronger effect = lower value 0.985 | locus YNL271C, strain bni1, stronger effect = lower value 0.995 | locus YNL298W, strain CLA4, stronger effect = lower value 1 | locus YNL307C, strain MCK1, stronger effect = lower value 1 | locus YNL322C, strain KRE1 (second series), stronger effect = lower value 1 | locus YNR049C, strain mso1, stronger effect = lower value 1 | locus YNR052C, strain pop2, stronger effect = lower value 1.01 | locus YOL012C, strain htz1 0.692 | locus YOL147C, strain pex11, stronger effect = lower value 1.01 | locus YOR001W, strain rrp6, stronger effect = lower value 0.998 | locus YOR061W, strain CKA2, stronger effect = lower value 1.02 | locus YOR069W, strain VPS5, stronger effect = lower value 1.01 | locus YOR070C, strain gyp1, stronger effect = lower value 0.992 | locus YOR080W, strain dia2, stronger effect = lower value 0.984 | locus YOR083W, strain WHI5, stronger effect = lower value 0.984 | locus YOR106W, strain vam3, stronger effect = lower value 1.01 | locus YOR136W, strain idh2, stronger effect = lower value 1 | locus YOR144C, strain elg1, stronger effect = lower value 1.01 | locus YOR184W, strain ser1, stronger effect = lower value 1.02 | locus YOR231W, strain MKK1, stronger effect = lower value 1.04 | locus YOR265W, strain rbl2, stronger effect = lower value 0.987 | locus YOR270C, strain vph1, stronger effect = lower value 1.05 | locus YOR290C, strain snf2, stronger effect = lower value 0.99 | locus YOR316C, strain cot1, stronger effect = lower value 1 | locus YPL051W, strain arl3, stronger effect = lower value 0.977 | locus YPL055C, strain LGE1, stronger effect = lower value 1.03 | locus YPL078C, strain atp4, stronger effect = lower value 0.998 | locus YPL106C, strain sse1, stronger effect = lower value 0.984 | locus YPL240C, strain hsp82, stronger effect = lower value 0.991 | locus YPL241C, strain CIN2, stronger effect = lower value 1.01 | locus YPL256C, strain CLN2, stronger effect = lower value 1.02 | locus YPR119W, strain clb2, stronger effect = lower value 1.01 | locus YPR141C, strain kar3, stronger effect = lower value 1.02 | locus YPR163C, strain tif3, stronger effect = lower value 1.01 | locus YPR167C, strain met16, stronger effect = lower value 1.01 | strain wtn01, stronger effect = lower value 0.983
